# TsaE inh: YjeE (TsaE) inhibition, E. coli; AID 605; Potency, µM; 71,000 compounds, 0.05% hits; purified YjeE enzyme, qHTS inhibition assay; P0AF67
#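 Purified YjeE (10 uM) with BODIPY Texas Red-labeled ADP probe (2 uM); compounds pin-transferred, 15 min at room temperature. Binding inhibition read as decreased fluorescence polarization; ADP titration as control.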
# Hsp90 Hop PPI: changes Hsp90-Hop TPR2A binding signal, up or down; 71,000 compounds, 0.44% hits; Potency, µM (highest dose often 57 µM), for inactives: top-dose activity change, negative = inhibition; AlphaScreen TPR2A-His6 binding biotin-Hsp90 C-terminal peptide; AID 595; active = well fitted curve in either direction with a large enough effect; inconclusive = small, poorly fitted or top-dose-only effect, or another doubt; also: potency is read from the fitted curve at half-maximal effect; % is scaled to controls: 0 for no effect and ±100 for the full control effect
# DNA Pol III inh: inhibitors of bacterial DNA polymerase III holoenzyme; reconstituted DNA polymerase III holoenzyme replication, biochemical; Potency, µM (highest dose often 57.1 µM), for the others: at the highest dose activity change, negative = inhibition; 71,000 compounds, 0.25% hits; also: potency is read from the fitted curve at half-maximal effect; % is scaled to controls: 0 for no effect and ±100 for the full control effect
#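 Reconstituted *E. coli* holoenzyme (0.35 nM Pol III, 1 nM beta, 154 nM SSB, 2 nM primase) was preincubated with compound for 15 min at RT. Synthesis on 1.4 nM ssM13Gori ran 35 min, then was stopped with PicoGreen/EDTA and read as dsDNA fluorescence.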
# Tau filament bind: binds recombinant human tau filaments | P10636 | recombinant tau filaments, thioflavin S fluorescence, 15 h; filaments grown with octadecylsulfate alongside compound | Potency, µM (series often up to 57.1 µM), for the others: at the top dose activity change, negative = inhibition | 71,000 compounds, 2% hits | AID 596;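 also: potency is read from the fitted curve at half-maximal effect; % is scaled to controls: 0 for no effect and ±100 for the full control effect; actives lower thioflavin S fluorescence by blocking filaments or displacing dye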
#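 Read-out: ThS fluorescence, 450 nm excitation/510 nm emission; lower signal marks blocked filament formation or displaced dye. Tau at 1 uM with 30 uM ODS, 10 uM ThS, 5 mM DTT, 100 mM NaCl, 10 mM HEPES pH 7.4; 15 h, 37 C.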
# BRCT inh green: inhibitors of human BRCA1 BRCT-phosphoprotein interaction (green fluorophore). BRCA1 BRCT-phosphopeptide binding, green fluorescence polarization. Potency, µM (highest dose often 76.9 µM), for inactives: top-dose activity change, negative = inhibition, hits mostly inhibitors. 75,000 compounds, 0.05% hits. AID 875. P38398;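 also: potency is read from the fitted curve at half-maximal effect; plate controls were peptide without protein for full effect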
#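 Compounds were incubated for 12 min at room temperature with a complex of 100 nM fluorescein-tagged pBACH1 decapeptide and 250 nM His-tagged BRCT protein. Buffer was phosphate pH 7.3 with EDTA, DTT and Tween 20. Disruption of binding lowers the polarization signal.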
# BRCT PPI red: disrupts BRCA1 BRCT binding to phosphoprotein, red fluorophore readout; BRCT-phosphopeptide binding, red fluorescence polarization; Potency, µM (top dose mostly 76.9 µM), for the others: top-dose activity change, negative = inhibition, most hits filed as inhibitors; 75,000 compounds, 0.03% hits; AID 892; P38398; also: % is scaled to controls: 0 for no effect and ±100 for the full control effect
#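 Fluorescence polarization: 100 nM His-tagged BRCA1 BRCT with 100 nM TAMRA-labelled phospho-BACH1 decapeptide, phosphate buffer pH 7.3 with 150 mM NaCl, DTT, 0.01% Tween 20; 12 min RT. Binding inhibition seen as FP decrease.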
# * = called active by the depositor; i = inactive; ? = inconclusive; nt = no result shown; ! = a repeat was not active; [ ] = remark or other dose. This is a sample that favours compounds with a hit; in the whole collection about 2.4% have one here. Unless noted, calls follow the shape of the dose curve; as a rule, active = well fitted curve in the direction sought with a large enough effect; inconclusive = small, poorly fitted or top-dose-only effect, or another doubt; inactive = no such curve, though single readings can be large; an effect the other way counts as inactive or inconclusive.
SMILES,TsaE inh,Hsp90 Hop PPI,DNA Pol III inh,Tau filament bind,BRCT inh green,BRCT PPI red
O=c1c2c3nc4ccccc4nc3n(Cc3ccccc3)c2ncn1Cc1ccco1,i,-3%,-6%,10µM*,-3%,-1%
CC[C@]1(O)C[C@H]2CN(CCc3c([nH]c4ccccc34)[C@](C(=O)OC)(c3cc4c(cc3OC)N(C)[C@@H]3[C@](O)(C(=O)OC)[C@H](OC(C)=O)[C@]5(CC)C=CCN6CC[C@]43[C@@H]65)C2)C1,i,-8%,-8%,-8%,-3%,1%
CN(C)c1ncc2nc(-c3ccccc3)c(=O)n(C3CC3)c2n1,i,20µM*,-11%,322%,-9%,-1%
COc1cc2cc3c4cc(OC)c(OC)cc4cc[n+]3c(C)c2cc1OC,i,?,13µM*,184%[25.6 µM],-1%[3.08 µM],-1%
CC1=CCC2CC1C2(C)C (stereo unspecified),i,1%,-1%,-2%,-2%,0%
O=C(Nc1cccs1)Nc1ccccc1Cl,i,-11%,-6%,25µM*,3%,0%
c1coc(CN=C2NC(=NCc3ccco3)c3ccccc32)c1,i,-6%,38%,10µM*,5%,-1%
CNCCCCCCCCSc1nc(C(C)C)ccc1C(=O)c1cccs1,i,-6%,2%,13µM*,1%,1%
Cc1oc(/N=C/c2c(O)ccc3ccccc23)c(C#N)c1C,i,-6%,-2%,2.5µM*,1%,0%
CCNc1ncc2nc(C)c(=O)n(Cc3ccc(F)cc3)c2n1,i,-2%,14%,129%,1%,-1%
O=C(Nc1ccc2c(c1)OCO2)C1CCN(S(=O)(=O)c2cccs2)CC1,i,-26%,2%,13µM*,-1%,1%
O=C(Nc1cc(C(=O)Nc2ccc(S(=O)(=O)O)cc2S(=O)(=O)O)cc(C(=O)Nc2ccc(S(=O)(=O)O)cc2S(=O)(=O)O)c1)Nc1cc(C(=O)Nc2ccc(S(=O)(=O)O)cc2S(=O)(=O)O)cc(C(=O)Nc2ccc(S(=O)(=O)O)cc2S(=O)(=O)O)c1,i,?,4µM*,?,-3%,48%
c1ncc(-c2ccc3c(c2)OCO3)c(NCCc2cnc[nH]2)n1,i,-6%,-6%,4%,-1%,1%
O=C(O)C(=O)/C=C(\O)c1ccc(Br)cc1,i,1%[11 µM],-3%[11.4 µM],10%[11.4 µM],1%[15.4 µM],-1%[15.4 µM]
CCOC(=O)N1CCN(c2c(F)cc3[nH]c(=S)[nH]c3c2Br)CC1,i,0%,3%,16µM*,1%,1%
COc1ccc(N2CCN(Cc3nc4c(c(=O)n(C)c(=O)n4C)n3CCc3ccccc3)CC2)cc1,i,-5%,-5%,13µM*,1%,-2%
CCN(CC)c1ccc(NC(=O)C2CC3CCC2C3)cc1 (stereo unspecified),i,-29%,-2%,25µM*,1%,0%
O=C(O)c1cc2ccccc2c(Cc2c(O)c(C(=O)O)cc3ccccc23)c1O,i,-2%[11 µM],-11%[11.4 µM],3%[11.4 µM],-2%[15.4 µM],0%[15.4 µM]
Cn1c(=O)c(C(=O)CN2CCCc3ccccc32)c(N)n(Cc2ccccc2)c1=O,i,?,1%,25µM*,3%,2%
O=C(c1c[nH]c2ccccc12)C(O)C(c1ccccc1)N1CCOCC1 (stereo unspecified),i,-4%,-1%,1%,4%,0%
FC(F)(F)c1cc(CO[C@@H]2CCCN[C@H]2c2ccccc2)cc(C(F)(F)F)c1,i,-1%,3%,-12%,-1%,0%
N#Cc1cc2c(nc1SCc1ccncc1)CCC2,i,-2%,-1%,6.3µM*,-1%,-1%
N[C@H](CCCC(=O)O)C(=O)O,i,4%,6%,-8%,-2%,-1%
CN(C)CCCCl,i,-3%,-1%,2%,1%,1%
C=CCSc1nnc(-c2cc(Br)ccc2N)c(=O)[nH]1,i,-2%,-7%,-22%,-2%,1%
SMILES,TsaE inh,Hsp90 Hop PPI,DNA Pol III inh,Tau filament bind,BRCT inh green,BRCT PPI red
CNc1ccnc(-c2c(C)noc2C)n1,i,-1%,-7%,2%,-1%,-2%
C=CCN1CCc2c(cc(O)c(O)c2Br)[C@H](c2ccccc2)C1,i,10µM*,-12%,-4%,-2%,-2%
CCOC(=O)c1ccc(N)cc1,i,3%[26 µM],-11%[25.6 µM],4%[25.6 µM],-2%[3.08 µM],1%
CCC(=O)c1ccc2c(c1)N(CCCN(C)C)c1ccccc1S2,i,-2%,-7%,?,1%,-2%
COc1ccc(OC)c(NC(=O)C2CCCN2C(=O)C2CCC(C)CC2)c1 (stereo unspecified),i,-9%,0%,20µM*,1%,-2%
Cc1ccc(-c2nc(=S)c3c(n2Cc2ccco2)CCCC3)cc1,nt,nt,nt,nt,-2%,-2%
Cc1cc(N2CCOCC2)c2c(N)c(Br)cc(C)c2n1,i,4%[11 µM],4%[11.4 µM],3.2µM*,-2%,-1%
COc1ncc2nc(CCc3ccccc3)c(=O)n(-c3ccccc3)c2n1,i,1%,2%,-6%,0%,0%
CCCCC(CC)COC(=O)C(C#N)=C(c1ccccc1)c1ccccc1 (stereo unspecified),i,?,0%,32µM*,1%,-2%
COc1ccc(-c2nc3cnc(N(C)C)nc3n(Cc3ccc(F)cc3)c2=O)cc1,i,-3%,-10%,15%,-2%,0%
C1CCOC1,i,-2%,-3%,0%,1%,-1%
CN(C)c1ccc(-c2nc(Nc3ccncc3)c3ccccc3n2)cc1,i,0%,-8%,10µM*,0%,1%
CC(Oc1ccc(Cl)cc1Cl)c1nc(-c2ccccn2)no1 (stereo unspecified),i,16%[11 µM],-2%[11.4 µM],5%[11.4 µM],3%,-1%
O=C1c2ccccc2C(O)N1Cc1ccco1 (stereo unspecified),i,-4%,-6%,6%,0%,-1%
NC[C@@H]1O[C@H](C23CC4CC(CC(C4)C2)C3)Cc2c1ccc(O)c2O,i,?,-2%,32µM*!,4%,0%
CCOC(=O)N1CCN(c2cc3[nH]c(=S)[nH]c3cc2F)CC1,i,-4%,3%,-10%,-6%,-2%
CC1=C(/C=C/C(C)=C/C=C/C(C)=C/C(=O)O)C(C)(C)CCC1,nt,nt,nt,nt,0%,1%
Oc1ccc(CNc2ccc(F)cc2)c2cccnc12,i,7.9µM*,-3%,-18%,-1%,0%
CCOC(=O)N1CCN(c2c(NCCCN(CC)Cc3ccccc3)c(=O)c2=O)CC1,i,-1%,-3%,4%,-2%,-1%
O=c1c(-c2ccc(F)c(F)c2)nc2cncnc2n1Cc1ccccc1Cl,i,-12%,-11%,7.9µM*,-1%,-2%

# Screens from PubChem BioAssay.
